Inconclusive results are not listed. Where a call stands in place of a potency, no number is given. The source made the active and inactive calls. The call rests on the fitted dose curve; in most records, active means well fitted cell-killing curve with a large enough effect; inconclusive means small, poorly fitted or top-dose-only effect; inactive means no such curve, though single readings can be large or run the other way.
Potency means the concentration at half of the fitted maximal effect.

This experiment is described as follows: qHTS of pediatric cancer cell lines to identify multiple opportunities for drug repurposing: Primary screen for SJ-GBM2 cells (AID 1347091). The note with it: SJ-GBM2 viability, CellTiter-Glo luminescence, 48 h; series mostly up to 46 µM. From the text: Drug repurposing or repositioning has been offered as a strategy for drug development in oncology programs. This approach has special potential for childhood cancers and other rare or orphan diseases, where the expected return on new drug development has been a disincentive to pharmaceuticals.
In this project we exploit the poly-pharmacology of drugs to discover new indications via phenotypic screening of a panel of 19 well-characterized cell lines derived from solid tumors seen in children and adolescents. The goal is to identify approved drugs with previously unrecognized anticancer properties that has the potential to reveal new mechanisms and biological processes involved in carcinogenesis or drug resistance. We employed a titration-based paradigm (quantitative high-throughput screening or qHTS), where all compounds were tested at multiple concentrations for their effect on cell viability. Concentration-response curves (CRCs) were derived directly from the primary screen, and both potency and efficacy values were used to identify compounds with robust bioactivity profiles. We screened the NIH Chemical Genomics Center (NCGC) Pharmaceutical Collection (NPC) and Mechanism Interrogation Plate (MIPE) small molecule collections of approved and investigational compounds against these cell lines; and measured metabolically active cells after 48 hours of compound treatment as a proxy for cell viability.
Assay Submitter: Nathalia J. Martinez, National Center for Advancing Translational Sciences, National Institutes of Health, Rockville, MD, USA; email: natalia.martinez@nih.gov
[1] Shen, M et al. Quantitative high-throughput phenotypic screening of pediatric cancer cell lines identifies multiple opportunities for drug repurposing. Oncotarget 2017 Dec 19;9(4):4758-4772. PMID 29435139.
The cells were obtained from University of North Carolina (UNC), Pediatric Preclinical Testing Program (PPT), and Coriell Institute (CI).
qHTS cell viability assay:
Cells were assayed in growth media at a density of 500-1,000 cells/well. Five microliters of cells were dispensed into 1,536-well, white, solid-bottom, TC-treated plates (Greiner Bio One) using a multidrop dispenser and incubated at 37 degrees C, 5% CO2, under a humidified atmosphere for 5 hours. Twenty-three nanoliters of compounds and controls (neutral control DMSO or positive control bortezomib at final concentration of 2.3 µM) were subsequently transferred by Kalypsys pintool. For primary screens, the MIPE collection was tested at 11-point dilutions (final concentrations range from 0.78 nM to 46 µM) and the NPC collection at 8-point dilutions (final concentrations range from 0.59 nM to 46 µM). Compounds tested in follow-up screens were assayed at 11-point dilutions. Cells were incubated for 48 hours, followed by addition of 3 uL of CellTiter-Glo (Promega). After a 15 min incubation at room temperature, samples were analyzed for luminescence intensity using a ViewLux High-throughput CCD imager equipped with clear filters.
`O=C1NC(=O)C(=Cc2ccc3nccnc3c2)S1`: the Potency was 8.12 µM (active). As for `C[C@H](NC(=O)c1sccc1OCc1ccc(Cl)cc1)c1ccccc1`, the Potency result was “inactive”. As to `COc1cc2nc(-c3ccc(N4CCN(C)CC4)cc3)nc(NCCN3CCOCC3)c2cc1OC`, the Potency was 0.148 µM (active). For `Cc1ccc(/C=N/NC(=O)c2ccccc2Oc2ccccc2)o1`, the Potency was 20.9 µM (active). Take `CNC(=O)c1ccc2cc(C3(O)CCn4cncc43)ccc2c1` (stereo not given): the Potency entry was “inactive”. In the case of `O=C(O)[C@H]1O[C@H](Oc2cc3oc(-c4ccccc4)cc(=O)c3c(O)c2O)[C@H](O)[C@@H](O)[C@H]1O`, the Potency entry is “inactive”. With `CC(=O)O[C@]1(C(C)=O)CC[C@H]2[C@@H]3C=C(Cl)C4=CC(=O)[C@@H]5C[C@@H]5[C@]4(C)[C@H]3CC[C@@]21C`, the Potency result was “inactive”.

For the compound `Cc1nnc(C(C)C)n1C1C[C@H]2CC[C@@H](C1)N2CC[C@H](NC(=O)C1CCC(F)(F)CC1)c1ccccc1` (stereo not given in full), the Potency result was “inactive”. As to `N[C@H](CSC(c1ccccc1)(c1ccccc1)c1ccccc1)C(=O)O`, the Potency is 5.26 µM (active).

As to `COc1ccc(-c2oc3c(CC=C(C)C)c(OC4O[C@H](CO)[C@@H](O)[C@H](O)[C@@H]4O)cc(O)c3c(=O)c2OC2O[C@@H](C)[C@H](O)[C@@H](O)[C@@H]2O)cc1` (stereo not given in full), the Potency is 18.7 µM (active).

With `CC(C)C[C@H](CC(=O)O)C(=O)N[C@@H](Cc1c[nH]c2ccccc12)C(=O)N[C@@H](C)c1ccccc1`, the Potency was 3.72 µM (active). To `O=c1c(-c2ccc(O)cc2)coc2cc(O[C@@H]3O[C@H](CO)[C@H](O)[C@H](O)[C@H]3O)ccc12` belongs “inactive”; to `CO[C@H]1C=CO[C@@]2(C)Oc3c(C)c(O)c4c(O)c(c5c(c4c3C2=O)NC2(CCN(CC(C)C)CC2)N=5)=NC(=O)C(C)=CC=C[C@H](C)[C@H](O)[C@@H](C)[C@@H](O)[C@@H](C)[C@H](OC(C)=O)[C@H]1C`, “inactive”; to `O=C1c2c(O)cc(O)cc2O[C@H](c2cc(O)c(O)c(O)c2)[C@H]1O`, “inactive”.

Consider `CNC(=O)c1ccccc1Sc1ccc2c(C=Cc3ccccn3)n[nH]c2c1`, for which the Potency was 2.96 µM (active). As to `COCCOc1nc(-c2ccc(Cl)c(Cl)c2)n(-c2ccc(NC(=O)CCl)cc2)n1`, the Potency was 16.6 µM (active). Under `COc1cccc2c1CCCC2CCCN1CCN(C2CCCCC2)CC1` (stereo not given) stands 18.7 µM (active).

Turning to `COCCCCC(=NOCCN)c1ccc(C(F)(F)F)cc1`, the Potency entry was “inactive”. To `CCn1cc(C(=O)O)c(=O)c2ccc(C)nc21` belongs “inactive”. Turning to `Cc1ccc(C(C)(O)c2nc3ccccc3s2)c(C)c1` (stereo not given), the Potency is 3.32 µM (active). For `CC(C)(C(=O)NCC(F)(F)C(F)(F)F)C(=O)N[C@@H]1C(=O)Nc2ccccc2-c2ccccc21`, the Potency is 1.05 µM (active). As to `Cn1cc(C=C2C(=O)Nc3cccnc32)c2ccccc21`, the Potency entry is “inactive”. Take `CCc1ccc(OCc2ccccc2C(=O)Nc2ccc3nc(C)cc(N)c3c2)cc1`: the Potency is 23.5 µM (active). With `CC(=O)N[C@@H](CS)C(=O)O`, the Potency result was “inactive”. Turning to `COc1cc(Nc2ncc(F)c(Nc3ccc4c(n3)NC(=O)C(C)(C)O4)n2)cc(OC)c1OC`, the Potency is 3.72 µM (active). Consider `CC(=O)O[C@]1(C(C)=O)CC[C@@H]2[C@@H]3C[C@H](C)C4=CC(=O)CC[C@]4(C)[C@H]3CC[C@@]21C`, for which the Potency result is “inactive”.

Take `NC[C@@H]1O[C@@H](O[C@H]2[C@@H](O)[C@H](O[C@@H]3[C@@H](O)[C@@H](N)C[C@H](N)[C@H]3O[C@H]3O[C@H](CN)[C@@H](O)[C@@H](O)[C@H]3N)O[C@H]2CO)[C@H](N)[C@@H](O)[C@@H]1O`: the Potency result was “inactive”. In the case of `C[C@]12CC[C@@H]3c4ccc(O)cc4C[C@@H](CCCCCCCCCS(=O)CCCC(F)(F)C(F)(F)F)[C@H]3[C@H]1CC[C@H]2O` (stereo not given in full), the Potency entry is “inactive”.

With `NCCS`, the Potency entry is “inactive”. Regarding `O=C(NOCC(O)CO)c1cc(Br)c(F)c(F)c1Nc1ccc(I)cc1F` (stereo not given), the Potency entry was “inactive”. As to `CC(C)OC(=O)CCCC=CC[C@@H]1[C@H](C=C[C@@H](O)COc2cccc(C(F)(F)F)c2)[C@H](O)C[C@@H]1O`, the Potency was 23.5 µM (active). Turning to `CN(C)c1cc(NC(=O)CNC(C)(C)C)c(O)c2c1C[C@@H]1C[C@H]3[C@H](N(C)C)C(=O)C(C(N)=O)=C(O)[C@@]3(O)C(=O)C1=C2O`, the Potency entry was “inactive”. For `CON=C(C(=O)N[C@@H]1C(=O)N2C(C(=O)OCOC(=O)C(C)(C)C)=C(C=Cc3scnc3C)CS[C@H]12)c1csc(N)n1`, the Potency entry is “inactive”. As to `c1cc(-c2sc(-c3ccncc3)c(-c3ccncc3)c2-c2ccncc2)ccn1`, the Potency result is “inactive”. For `Cc1cc(OCCCc2c(C(=O)O)n(Cc3cccnc3)c3c(-c4c(COc5ccc(N6CCN([S+](C)(=O)[O-])CC6)cc5)nn(C)c4C)cccc23)cc(C)c1Cl`, the Potency was 23.5 µM (active). With `CCCCCCCCCCCC1=C(O)C(=O)C=C(O)C1=O`, the Potency is 0.0332 µM (active).

Take `CCC(=O)NC[C@H](Cc1ccc(OCCc2nc(-c3ccccc3)oc2C)cc1)NC(C)=CC(=O)c1ccc(C(F)(F)F)cc1`: the Potency is 3.32 µM (active). Consider `CCOC(=O)O[C@]1(C(=O)OCCl)CC[C@@H]2[C@H]3CCC4=CC(=O)C=C[C@]4(C)[C@@H]3[C@@H](O)C[C@@]21C`, for which the Potency result is “inactive”.

`CC(C)(C)c1cc(C(=O)O)c(NC(=O)Nc2ccc3[nH]ncc3c2)s1`: the Potency result was “inactive”.

Turning to `CC(C)(C)c1ccc(C(O)CCCN2CCC(C(O)(c3ccccc3)c3ccccc3)CC2)cc1` (stereo not given), the Potency entry is “inactive”.
